Whole data set: some 33,000 sequences, median “E-score (-0.5 to 0.5)” near -0.021, cut for the highest 2% near 0.32. Only a selection was taken, and the highest values are over-represented in it overall.
biological target: T1, Zap1 (UniProt P47043); assay: PBM E-score (8-mer binding enrichment) (E-score (-0.5 to 0.5)); higher = stronger / more preferred TF binding; settings: protein concentration: 200 nM; construct: GST-full length
T1 sequence: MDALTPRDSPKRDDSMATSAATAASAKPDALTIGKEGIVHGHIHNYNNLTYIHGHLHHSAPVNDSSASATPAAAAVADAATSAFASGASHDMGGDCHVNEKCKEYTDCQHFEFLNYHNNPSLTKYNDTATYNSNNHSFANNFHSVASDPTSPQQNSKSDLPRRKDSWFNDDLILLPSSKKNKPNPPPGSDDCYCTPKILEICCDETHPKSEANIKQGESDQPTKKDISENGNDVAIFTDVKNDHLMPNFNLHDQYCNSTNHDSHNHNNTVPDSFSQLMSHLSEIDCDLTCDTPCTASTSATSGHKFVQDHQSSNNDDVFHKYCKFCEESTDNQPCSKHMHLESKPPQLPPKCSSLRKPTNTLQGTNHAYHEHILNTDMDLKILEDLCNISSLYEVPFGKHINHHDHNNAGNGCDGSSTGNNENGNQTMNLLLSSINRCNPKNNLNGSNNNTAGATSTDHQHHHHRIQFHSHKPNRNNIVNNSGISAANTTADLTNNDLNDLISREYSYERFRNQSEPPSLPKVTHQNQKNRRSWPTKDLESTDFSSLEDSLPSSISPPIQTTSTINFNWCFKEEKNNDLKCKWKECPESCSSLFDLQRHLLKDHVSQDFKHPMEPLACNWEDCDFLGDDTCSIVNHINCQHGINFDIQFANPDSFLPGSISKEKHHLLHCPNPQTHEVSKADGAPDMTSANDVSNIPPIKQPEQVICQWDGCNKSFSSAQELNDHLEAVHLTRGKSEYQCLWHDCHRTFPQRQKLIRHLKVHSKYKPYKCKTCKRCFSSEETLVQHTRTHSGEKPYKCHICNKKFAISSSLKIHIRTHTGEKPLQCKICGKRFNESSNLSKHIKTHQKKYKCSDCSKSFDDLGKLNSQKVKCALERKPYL
Experimental: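 Universal 'all 10-mer' protein binding microarrays (Agilent AMADID 015681) probed with GST-tagged S. cerevisiae TFs (full-length or DBD) made by in vitro transcription/translation (PURExpress), about 100-200 nM. Bound TF was detected with fluorescent anti-GST. Each ungapped 8-mer (which stands for itself and its reverse complement) is scored by the PBM enrichment score (E-score), a modified Wilcoxon-Mann-Whitney statistic from -0.5 to +0.5, computed with the Universal PBM Analysis Suite. Scale: above 0.35 generally sequence-specific binding.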

Sequence	PBM E-score
ATAACCAT	0.457
AAAGGTAG	0.247
GACCCACC	0.245
CTTAGAGA	-0.0526
CCCCTAAA	0.0485
GCCCTGCA	-0.195
ACCCTCTA	0.355
ACGCGAAG	0.0536
CCCACTTA	-0.0455
CACCTAAA	0.191
AGAGCAAG	-0.196
CAGTAACA	-0.0862
ACTCGAGG	0.0452
TACCTCTA	0.347
GGGGGGTA	-0.0438
CACAGTTC	-0.0558
AACCGCGA	0.367
CGGGTACC	0.432
ACAGTATG	0.0365
ACACCTAA	0.0902
CACCCTGA	0.162
GTGACCCA	0.389
GACAACCC	0.35
AGCCAAGC	-0.307
CATTAACA	0.0919

Sequence	PBM E-score
CTAACCCC	0.178
CTCCTAAA	-0.147
AGTGGTCA	0.197
CCCATAAG	0.236
AAAGGTAC	0.426
AAGTTGCG	0.0515
AATACCCG	0.177
AAAAACTT	0.0552
CCCCTCGA	0.169
AAGCTTGT	0.15
ATAGGAAC	0.0152
CCAGGGTA	0.323
GCCAGCAC	-0.171
CTACCGCA	0.00616
GTAGGTGA	0.0614
AGGTAATA	0.263
ATAGTTGC	0.135
GTACTGAC	0.0986
ATAGGGTC	0.272
ATTACCTC	0.32
AGCAAGCA	-0.167
AATTAACT	0.0482
AAACAGGT	0.135
CACCCTGG	0.169
AGGTGGTC	0.142

Sequence	PBM E-score
ACCCATTG	0.166
CACCTTTC	0.0949
CCACAGGG	0.1
AACCCTCC	0.185
GGTAACTA	0.313
CCTACCTC	0.125
AAGGGTAT	0.421
GACCCTGA	0.304
CATAAACG	0.0839
AACCCTCA	0.383
GGAACCAA	0.159
CGTTGTTA	0.102
GACTGAAC	-0.199
GGGTACAC	0.141
CTATGAGC	-0.127
GATAACGA	0.00419
GTGAGTGA	-0.147
CCCCATTC	-0.0769
TCAGTGGA	-0.041
CCAAAAAC	0.256
CCAGAAGA	-0.0769
CGGGTCAC	0.374
CCAACTAC	0.0442
ATGACCCC	0.385
GGGGTGAA	0.0494

Sequence	PBM E-score
CACCTTAA	0.207
GCCTTTAA	0.0959
ACCTTGAT	0.325
AAGGGTTC	0.339
AGGTTACT	0.457
CAGGGTAG	0.306
AGGTAACA	0.344
TCCCTTAA	0.0619
GAGCACGA	-0.0755
AGGTCATA	0.347
CACGGTCA	0.262
CGGGTACG	0.0198
CTTGCTAC	0.0655
GGCCCTGA	-0.137
ATAGGGTG	0.214
AGACTGGG	-0.141
CTGTTAAA	0.0123
GGGAAACC	0.324
AGCCGCTC	-0.0957
GATTTAGC	0.118
GGTTAACC	0.427
ATAACCAG	0.436
CGTCATTA	-0.145
CAGGTCAC	0.195
CACGGGTA	0.237

Sequence	PBM E-score
CGTCATGA	0.0742
AGGTAACC	0.441
ATTGACTG	-0.136
CACCCTAC	0.328
GGAGGTGA	0.13
CCCCTAGG	0.16
AAATGGTC	0.207
TGGGTACA	0.174
CACCACAA	0.147
CAGCAGCA	-0.198
CCAAAACC	0.331
GTGATAAC	0.251
ACCCTGAG	0.378
CCTTTAAG	0.237
AACCCCTC	0.353
GGAAGGCA	-0.191
ATGGGTTA	0.455
ACCCTGAT	0.344
AGGAACAA	0.00761
TACGACGA	-0.0483
CGTTGCGA	-0.126
AGTAACCA	0.387
CGGGTCGC	0.0356
AGGGTGTC	0.304
ACGCATAC	-0.101

Sequence	PBM E-score
ACAACCTA	0.232
ACCTTTTG	0.364
CACCATGA	0.00417
CCCCCCAA	-0.371
GTCTCCCA	-0.252
CACCTATA	0.0311
TTAATGAA	0.187
CCATGACC	0.416
ACCCTTTC	0.298
CCGGTACC	0.414
ACCCCCAA	-0.0064
GGGTAGTA	0.219
TGTAATAA	0.133
GAAGGTAC	0.178
GGTTACAA	0.455
CTGGGTTA	0.369
ACACTGGC	-0.0599
CTGTTACC	0.248
GAACCTCA	0.189
GCCAGGGC	-0.128
AGTTGGTC	0.0383
AGCTGGCG	-0.283
ACCTTGGG	0.327
AGTAACAA	0.161
CCCCTACA	-0.0402

Sequence	PBM E-score
AGGGTGAC	0.415
AAGGTCGC	0.193
GGTTAAGA	0.364
AACGGCGA	0.0503
ACTGTCGA	-0.0508
GCGACACC	0.0184
AAACCCTT	0.272
CGTTAAAA	0.0117
CTTCCCAA	-0.213
ATGAGGAC	-0.0846
ACAAAAAT	0.234
GTAAAAGA	0.0206
GCCAGACA	0.0344
CCGGTTAC	0.398
AGGACCAG	-0.0376
GAAAGGTA	0.363
ATGTGAAG	-0.00714
AACCTAAT	0.204
AAATAGCT	-0.141
AGGCTGGA	-0.23
CAACCCCA	0.42
GGTTAAAA	0.385
AGAAGCCA	-0.0472
GAATGACA	-0.0394
TATCGATA	0.285

Sequence	PBM E-score
GGTAATAA	0.338
AGTTACAC	0.0701
TAGGGTAA	0.396
GGCATCCA	-0.107
TAACCCGA	0.345
ACTATGAT	-0.00467
AGAACCCT	0.321
ACCCCTAT	0.324
TGCTCGAA	-0.0246
GGTCCTAC	-0.105
CAAGGACA	-0.0888
CACCATTA	0.037
CGGCGCAG	-0.253
AGCCTTAT	-0.0493
CGATCTGA	-0.0395
TGGTACCA	0.357
GAGAGAGC	-0.261
CGCTACCC	0.302
GGTACTCA	0.329
AACTACCT	0.286
CACTGGTC	-0.0725
ACCCTCCA	0.341
ACGATGGG	-0.169
CACTACCA	0.22
ACTGGTTA	0.405

Sequence	PBM E-score
ACGTCATA	-0.0571
ACCTACAA	0.178
CCCTTATA	0.15
ATTTAGCA	0.0848
CCTCGACC	-0.056
GACCCTAC	0.311
CGGCTGAC	-0.193
CCATCAAA	0.0846
ACCCTTAC	0.29
AGGGTTCG	0.0919
ATTGTGAC	0.159
AGAGTTAA	-0.086
AATCCAAC	-0.0925
CAAAACCA	0.311
CCACCCTC	0.358
AAAGGACA	0.177
TCCCTAAA	-0.0128
AAAACCCG	0.131
TATAACCA	0.45
AAACCCGA	0.264
CCAATGCA	-0.0366
CCGCGCGC	0.0679
ATGACCGC	0.302
CCAGATGA	-0.0669
CCCCTAGC	-0.167

Sequence	PBM E-score
GCCACTAC	-0.0479
AAAAGGTC	0.367
GAGACCTC	0.0168
AACTGCCG	-0.0311
GACAACTC	-0.0129
ACGGTTAG	0.223
CAGGGTGA	0.313
ACGGGTAG	0.255
AAATTCCT	-0.0586
AACCCTAG	0.408
AAGGTTGC	0.343
GGCGGTTA	0.324
ATCTTAAC	0.142
CAACCCCC	-0.212
GTCTTAGA	0.0182
GCTATGAA	-0.0097
CGCCTGAG	-0.0453
GGAACCCA	0.171
AAAAGGAT	0.0556
TACTATAA	0.249
CGTTAGTA	0.0365
AGCTTAAA	0.0882
ACACTGAA	0.111
CGGTCATA	0.201
ACCCTCGA	0.143

Sequence	PBM E-score
TACCTATA	0.337
CTGGCCCA	-0.095
GCAGGGTA	0.373
GGCCTTTA	0.114
ATACCAAA	0.153
GCCATCCA	-0.197
TACAACAA	0.276
ACTCAGAG	0.11
AACCTTTC	0.324
AGGATCTG	-0.242
ACCCCTCT	0.174
AACCTCGG	0.302
CATGCGAC	0.014
AACAGATG	-0.00675
CAGGGTTC	0.214
CTTATATA	0.27
AACTAACT	0.00107
AACCTCGA	0.367
CATCGACC	-0.0318
CCATCCAG	-0.155
CGCATACG	-0.12
GGTGAACA	-0.231
TAACTAGA	0.227
CCAAGATC	-0.0112
GTGGGGTA	0.368

Sequence	PBM E-score
CACCAGTG	-0.0732
ACGTAACG	-0.248
AAGTGGCC	0.0931
ACAGGGTC	0.315
ACCCTGGC	0.183
CACCTCGA	0.215
ATCAGTTC	-0.0391
TCCATTCA	0.0213
CACCCTAG	0.353
CCTTAGAA	0.211
ACAACCCG	0.398
CAGTACTG	-0.118
AAGGGGTG	0.167
ACCTTTAC	0.307
GGACAGCC	-0.0735
GGGGGGAA	-0.411
ATGTACCC	0.216
AGCCTGAT	-0.177
AAAGCAGG	-0.075
AATGGTTA	0.413
CGCAACCC	0.379
CCCCTATA	-0.102
ATCTCGTA	-0.0363
AACTGGCG	-0.0757
AGCAGCCG	0.0213

Sequence	PBM E-score
AAACCTAC	0.194
AGCGGTTG	0.216
ACGTAGGA	-0.12
ATGTCACG	-0.195
ATCAGTAC	-0.0201
CCTAGAGA	-0.0434
GAAATAAC	0.221
CAACGCGC	0.0876
ATGACCCA	0.397
CGGACTTC	-0.17
CGGGTGTA	0.0123
CCCTTTAG	0.127
AGTACCTA	0.299
AAGTAACT	-0.0363
GCTGAGAA	-0.156
GAAGCCCC	-0.272
ACAGGTCG	0.0832
CACTAGAG	0.0544
GGCCAGTA	0.177
CGTTAACA	0.00812
TAGCTCGA	0.0239
AGGGTCAG	0.24
GGGGCTTA	-0.25
TATACATA	0.106
GAGGTCAC	0.392

Sequence	PBM E-score
ACGCATTA	0.12
ACGGTGAA	-0.0282
CGAAGCAA	-0.00093
GCCCTACC	0.0168
GTACTGTA	0.0704
AATCTTTG	0.114
CCATAAAA	0.12
AAGGTCTC	0.162
ATAAAGCA	-0.0384
CTGTTATA	0.115
AAGGTCTG	0.15
AAGTTCAC	-0.108
ACAGGGGG	-0.225
CAGTAACG	0.0273
GGGTAAAC	0.194
ACCTATAA	0.188
AGCCTGTG	-0.29
CCCTACAA	0.33
AATGGTTC	0.246
TCCCCTAA	0.0699
CGTTTGGA	0.0241
AAAAGCGT	-0.06
AGTTATGC	0.0469
AAGGGTCG	0.36

— the supplement of paper PMC3334620
